Assay results: PubChem BioAssay (NCI)
“And” between values parts separate entries of the source, which are not always exact repeats. Identical values can stand only once. The panel holds about 79,000 compounds, 15% with a hit somewhere; the sample as a whole holds those more often. Unmarked numbers belong to inactive results. The source made the active and inactive calls. Cut-off read from the data, not from the text of the source: active = growth inhibition above about 70%; inactive = the rest.

Columns and labels:
[1] = NCI Yeast Anticancer Drug Screen. Data for the rad50 strain (AID 155);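 note: 0% = growth of vehicle-only cultures of the same strain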; settings: S. cerevisiae rad50 strain growth inhibition, stronger effect = higher value; at 50.0 µM unless noted
Outline: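 Compounds were tested on a yeast strain with an engineered DNA damage repair alteration; the reported value is growth inhibition normalised to vehicle treatment.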

[2] = NCI Yeast Anticancer Drug Screen. Data for the mec2-1 strain (AID 157); settings: S. cerevisiae mec2-1 strain, stronger effect = higher value; at 50.0 µM unless noted
Outline: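 Strain: mec2-1 (DNA repair/cell cycle alteration). Compound exposure, then growth measured; inhibition expressed relative to vehicle.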

[3] = NCI Yeast Anticancer Drug Screen. Data for the sgs1 mgt1 strain (AID 161);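 note: 0% = growth of cultures given vehicle only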; settings: S. cerevisiae sgs1 mgt1 strain, stronger effect = higher value; at 50.0 µM unless noted
Outline: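 Inhibition of yeast growth, normalised to vehicle-treated controls, is reported for a strain bearing genetic alterations in DNA damage repair.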

[4] = NCI Yeast Anticancer Drug Screen. Data for the cln2 rad14 strain (AID 165);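 note: 0% = growth equal to vehicle treated cultures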; settings: S. cerevisiae cln2 rad14 strain, stronger effect = higher value; at 50.0 µM unless noted
Outline: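 Compounds are applied to the cln2 rad14 yeast strain, and growth is then compared with that of vehicle-treated cultures to give inhibition.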

[5] = NCI Yeast Anticancer Drug Screen. Data for the bub3 strain (AID 167); settings: S. cerevisiae bub3 mutant strain, stronger effect = higher value; at 50.0 µM unless noted
Outline: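 Growth of a checkpoint-deficient yeast mutant is measured after compound exposure. Values represent inhibition relative to vehicle.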

[6] = NCI Yeast Anticancer Drug Screen. Data for the mlh1 rad18 strain (AID 175); settings: S. cerevisiae mlh1 rad18 strain growth inhibition, stronger effect = higher value; at 50.0 µM unless noted
Outline: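 Read-out is yeast growth inhibition, calculated against vehicle-only controls. The compound was applied to a strain engineered with DNA damage repair alterations.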

Compound | growth inhibition [1] | growth inhibition [2] | growth inhibition [3] | growth inhibition [4] | growth inhibition [5] | growth inhibition [6]
BrC1(Br)C2CCCCCCC21 (centres undefined) | -26.6% | 4.85% | 3.15% | -6.6% | -21.1% | -29.7%
CC(=O)OCC1OC(n2c(=O)[nH]c(=O)c3n[nH]nc32)C(OC(C)=O)C(OC(C)=O)C1OC(C)=O (centres undefined) | -4.2% | 7.15% | 3.4% | 24.9% | -1.05% | -4.35%
O=CC(O)C(O)C(O)C(O)C(O)C(O)CO (centres undefined) | 16% | 10.7% | 28.1% | -1.55% | 5.9% | 19.6%
COc1ccc(C(=O)/C=C/c2ccc(OCC#N)cc2)cc1OC | -39.5% | -61.4% | -38.5% | -30.2% | -33% | -54.1%
CCOC(=O)C/C(O)=C(/C=N/C(=S)NNC(C)=O)C(=O)OCC | -27.1% | -28.9% | -32.2% | 2.65% | -19.6% | -8.65%
CCCCCCC1OCC(CC)([N+](=O)[O-])CO1 (centres undefined) | -13.8% | -9.6% | 1.15% | -39.8% | -23.6% | -12.9%
N=C(N)SCCc1cn2ccccc2n1 | -5.45% | -45.9% | -17.1% | 3.65% | -15.8% | 1.05%
COc1ccc2c(c1)OC[C@@H]1c3cc(NC(=O)c4ccccc4)c(OCc4ccccc4)cc3N(S(=O)(=O)c3ccccc3)[C@H]21 | -23.9% | -13.9% | -2.1% | -2.5% | -9% | 9.4%
C#CCSC(=S)NNc1ccccc1 | 33.1% | 29.1% | 33.1% | 6.2% | 60.8% | 24.8%
O=S(=O)(c1ccccn1)c1nc2ccccc2s1 | -1.75% | 7.1% | -0.45% | 17.1% | -2.8% | 0.45%
O=C(COc1ccc(Cl)cc1)N1CCN(C(=O)COc2ccc(Cl)cc2)c2ccccc21 | 11.7% | 3.05% | 23.9% | 11.1% | 11.6% | -1.05%
O=C(O)Cc1cc2c(cc1I)OCO2 | -1.2% | 22.9% | 2.15% | -18.9% | -11.2% | -0.55%
CC(=O)C(C)(CCN(C)C)c1ccccc1 (centres undefined) | 6.5% | 4.4% | 7.45% | -10.3% | 6.55% | 12.8%
CSCCCCC(N)C(=O)O (centres undefined) | 0.05% | 3% | -0.9% | -14% | 12.4% | -3.85%
CC(=O)OCc1c(COC(C)=O)c(-c2ccc(Cl)cc2)n2c1CCC2 | 34% | 16.6% | 19.3% | -18.1% | 9.6% | 23.9%
C=CCSCc1ccccc1 | 4.55% | 2.95% | -13.6% | 3.8% | -2.15% | 19.7%
Fc1cccc2c(SCc3ccc(Cl)cc3Cl)cnnc12 | -0.9% | -1.25% | 3.25% | -44.5% | 13.8% | 2.85%
Cc1ccc(N[P+](c2ccccc2)(c2ccccc2)c2ccccc2)cc1.[Cl][Fe]([Cl])([Cl])[Cl] | 44.1% | 3% | 22.9% | -8.4% | 11.7% | 12.6%
O=C(CS(=O)(=O)c1ccccc1)c1ccccc1 | -14.4% and 14.6% | -18.9% and 13.1% | -6.05% and 12.6% | 8.75% and 1.5% | 0.55% and 29.9% | -29.9% and 28.3%
COC1CC(n2ccc(=O)[nH]c2=O)OC1CO (centres undefined) | -8.25% | -10.6% | 2.65% | 28.1% | -25.6% | 6.4%

Compound | growth inhibition [1] | growth inhibition [2] | growth inhibition [3] | growth inhibition [4] | growth inhibition [5] | growth inhibition [6]
C(/C=N/Nc1ccccc1)=N\Nc1ccccc1 | 24.1% | -8.15% | -0.65% | -3% | -9.85% | 8.8%
Cc1ccccc1C(=O)c1ccccc1C | -16.3% | -9.95% | -7.2% | -34% | -1.55% | -9.9%
CC(=O)Oc1cc(C)c(OC(C)=O)c2ccccc12 | -6.6% | 17.7% | 4.45% | -1.3% | 10.3% | 4.1%
c1cc2c(cc1CSCc1c(CSCc3ccc4c(c3)OCO4)c(CSCc3ccc4c(c3)OCO4)c(CSCc3ccc4c(c3)OCO4)c(CSCc3ccc4c(c3)OCO4)c1CSCc1ccc3c(c1)OCO3)OCO2 | -0.95% | -8.65% | -1.4% | -39% | 2.55% | 9.3%
c1ccc(N=NC2(c3ccccc3)CC(c3ccccc3)=NN(c3ccccc3)C2NNc2ccccc2)cc1 (centres undefined) | 53% | 7.8% | 23.8% | 17.7% | 6.75% | 31.7%
Cc1cc[nH]c(=O)c1[N+](=O)[O-] | -12.3% | -10.8% | -2.85% | -25.7% | -9.65% | 2.65%
O=C(Nc1ccccc1)Nc1ccc2c(c1)oc1ccccc12 | 8.85% | 6.7% | 9.6% | 28% | 10.9% | 25.6%
COC1/C=C/OC2(C)Oc3c(C)c(O)c4c(c3C2=O)C(N)=C(NC2CC2)C(=NC(=O)/C(C)=C\C=C\C(C)C(O)C(C)C(O)C(C)C(OC(C)=O)C1C)C4=O (centres undefined) | 15.7% | 32.7% | 41.2% | 49% | 31.9% | 33.1%
O=CN1CCCCC1 | -43.1% and -15.2% | -26% and -2.6% | -3.05% and -5.15% | 3.15% and -27.7% | -18.9% and 0.45% | -8.8% and 0.65%
O=C1OC(Oc2ccccc2)c2cc3c(cc21)OCO3 (centres undefined) | 20.4% | -6.05% | 21.3% | 20.6% | 17.9% | 29.5%
NC(=O)CC[n+]1ccccc1 | 11.1% | -29.3% | 6.5% | 11.7% | -19.4% | 7.2%
CCCCCCCCCCCC[N+](C)(C)C(C)Cc1ccccc1 (centres undefined) | 99.3% (active) | 99.5% (active) | 89.8% (active) | 99.4% (active) | 99.2% (active) | 99.3% (active)
N#C/C(=C1/c2cc([N+](=O)[O-])ccc2-c2c1cc([N+](=O)[O-])cc2[N+](=O)[O-])N1CCCCC1 | -25.4% | -5.3% | 2.5% | -17.8% | -22.8% | -13.7%
CN(C)/N=C(\CBr)c1ccc([N+](=O)[O-])cc1 | -1.8% | 4.9% | 6.75% | 11.2% | -3% | 5.4%
COc1ccc(C2CC(=O)N(c3ncccn3)C(=O)C2)cc1 | 14.5% | 8.4% | 10% | -13.7% | -12.3% | 5.25%
OCc1ccc(Cl)c(Cl)c1 | -4.15% | -11.9% | 0.1% | 8.15% | 2.8% | 3.3%
Cl | -13.4% and -6.25% | -29.2% and 17.5% | -10.4% and 1.8% | -0.9% and 2.2% | -5.15% and -38% | -16% and -32.6%
O=C(Cc1ccccc1)NCc1ccco1 | -3.25% | 8.55% | -11.6% | -10.9% | -7.45% | 7.3%
CC(=O)c1ccc(O)c(/C=C2\CCOC2=O)c1 | 8.2% | 8.4% | -9% | -3.45% | 9.55% | 7.7%
